A selection: hits, their analogues and other compounds. The true share with any hit is near 27%.
CYP2C9 inh: blockers of cytochrome P450 2C9 activity – biochemical, luminescence, ADME assay, primary screen. CYP2C9 Supersomes, luciferin-H conversion. inhibition, % at 5 µM. actives 20% (n = 96,000);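 active = blocking of liver enzyme CYP2C9 beyond about 50% at 5 µM, limit read from the data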
EphB4 antag: EphB4-ephrin-B2 interaction antagonists, primary screen, biochemical, TNYL-RAW peptide probe, fluorescence polarization | Ephrin type-B receptor 4 (Homo sapiens), P54760 | EphB4 LBD / TNYL-RAW-Alexa532 peptide | inhibition, % at 7 µM | actives 0.15% (n = 97,000);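 active = inhibition above the screen-wide mean inhibition plus 3 SD, cut at about 15% in these data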
CYP2C19 inh: blockers of cytochrome P450 2C19 activity – biochemical, luminescence, ADME assay, primary screen; P33261; CYP2C19 Supersomes, luciferin-H EGE luminescence, 30 min; inhibition, % at 5 µM; actives 21% (n = 96,000);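 active = CYP2C19 inhibition above a set limit at 5 µM in the primary screen, cut at about 50% in these data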
Target sequence (P33261 whole entry, looked up): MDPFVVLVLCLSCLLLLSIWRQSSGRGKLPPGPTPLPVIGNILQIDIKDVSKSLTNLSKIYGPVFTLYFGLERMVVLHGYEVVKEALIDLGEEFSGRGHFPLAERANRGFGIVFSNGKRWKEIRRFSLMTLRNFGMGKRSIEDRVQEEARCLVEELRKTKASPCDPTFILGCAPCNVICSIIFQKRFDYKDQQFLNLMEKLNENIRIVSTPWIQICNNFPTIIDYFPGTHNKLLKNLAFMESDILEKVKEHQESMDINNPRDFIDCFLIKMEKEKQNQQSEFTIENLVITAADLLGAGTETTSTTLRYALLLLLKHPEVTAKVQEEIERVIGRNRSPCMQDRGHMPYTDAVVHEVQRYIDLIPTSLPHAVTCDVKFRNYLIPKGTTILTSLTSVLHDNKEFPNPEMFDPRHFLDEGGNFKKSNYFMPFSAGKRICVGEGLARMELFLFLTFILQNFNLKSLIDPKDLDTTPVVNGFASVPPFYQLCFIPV
CYP2C19 activ: human CYP2C19 activators, primary screen, biochemical, luminescence. 96,000 tested, under 10 active. recombinant CYP2C19, luciferin-H EGE luminescence; stronger effect = higher value; 0 = fully inhibited enzyme, 1 = untreated enzyme. activation factor at 5 µM. AID 1025, 2008;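 active = activation factor of at least 2 at 5 µM in the primary screen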
CYP2C9 activ: human CYP2C9 activators, primary screen, biochemical, luminescence; Cytochrome P450 2C9 (Homo sapiens), P11712; recombinant CYP2C9, luciferin-H conversion; stronger effect = higher value; factor 1 = untreated enzyme, 0 = blocked; activation factor at 5 µM; actives 1.4% (n = 96,000); AID 1024, 2008;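 active = activation factor of 2 or more for CYP2C9 at a 5 µM dose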
Each line names hits and unclear results; the compound was inactive in the other large screens.

O=c1oc2ccccc2c(O)c1CN1CCCCC1	CYP2C9 inh 94, CYP2C19 inh 52 (no result: EphB4 antag)
COc1cc(/C=N/n2nnnc2N)ccc1O	none
O=C(CSc1nnc(Cc2ccccc2)o1)NC1CCCCC1	CYP2C19 inh 52
Cc1c(C(=O)N(C)Cc2ccccc2)oc2ccc(S(=O)(=O)N3CCCC3)cc12	CYP2C9 inh 95
O=C(CN1CCCC1)NC1C2CC3CC(C2)CC1C3 (stereo unspecified)	none
COc1nc2cc(C)ccc2cc1-c1noc(-c2cccnc2)n1	none (no result: EphB4 antag)
CCOC(=O)C(NC(=O)CC)(Nc1ccccc1OC)C(F)(F)F (stereo unspecified)	none
CCOc1ccc(-c2nnc(-c3ccccc3)n2-c2ccccc2)cc1	CYP2C9 inh 65.2
O=C(O)c1ccc(CSc2n[nH]c(-c3ccco3)n2)cc1	EphB4 antag 15
CCOc1ccccc1N(CC(=O)OC)S(C)(=O)=O	none
CCC(Sc1ncccc1C(=O)O)C(=O)N1CCOCC1 (stereo unspecified)	none
Cc1ccc(OCCN2C(=O)c3ccccc3C2=O)cc1	CYP2C19 inh 81.3
N#CCCN(C(=O)Nc1ccc(Cl)cc1)c1ccccc1	none
CCOC(=O)c1cnc(SCC(=O)Nc2ccccc2N2CCOCC2)nc1N	none (no result: CYP2C9 inh, CYP2C19 inh, CYP2C19 activ, CYP2C9 activ)
O=C(Nc1ccc(S(=O)(=O)NCCc2ccccc2)cc1)c1ccc(Br)o1	none
Cc1cc(NC(=O)CSc2nc3ccccc3c(=O)n2CCCC(=O)NCc2ccccc2)n[nH]1	CYP2C9 inh 78, CYP2C19 inh 87
CCOc1ncccc1C(=O)OCC(=O)c1ccc(Cl)s1	CYP2C19 inh 54.9
O=C(c1ccc2c(c1)OCO2)N1CCCC(c2ccccc2)C1 (stereo unspecified)	CYP2C19 inh 87.4
Cc1nc2ccccc2nc1OCC(=O)N1CCN(c2ccccc2)CC1	none
O=C(c1cccc(F)c1)N1CCN(Cc2c[nH]c3ccccc23)CC1	none
O=C(Nc1cnn(Cc2c(Cl)cccc2Cl)c1)c1ccc([N+](=O)[O-])cc1	none
Cc1c(Cl)cccc1N(CC(=O)NC1CCCCC1)S(C)(=O)=O	CYP2C9 inh 70.4 (no result: EphB4 antag)
Clc1ccc(COn2nnc3ccccc32)c(Cl)c1	CYP2C19 inh 64
CCOc1ccccc1NC(=O)CSc1ncnc2c1oc1ccccc12	CYP2C9 inh 85
COc1ccc(N2CCN(CCCNC(=O)C3CCCN(S(=O)(=O)c4cnc[nH]4)C3)CC2)cc1 (stereo unspecified)	none (no result: EphB4 antag)
CCOC(=O)c1sc(NC(=O)c2cccc(S(=O)(=O)N3CCN(C)CC3)c2)cc1C	none
Cc1cccc(-c2noc(CCCC(=O)N3CCOCC3)n2)c1	CYP2C19 inh 52
CSc1ccccc1NC(=O)CN(Cc1ccccc1)S(C)(=O)=O	none
CC(C1CC1)N(C(=O)c1ccccc1O)c1ccccc1 (stereo unspecified)	CYP2C19 inh 80.2 (no result: EphB4 antag)
Cc1nnc(NC(=O)c2c(F)cccc2F)s1	none
CCOC(=O)c1c(-c2cccs2)csc1NC(=O)CSc1ncn[nH]1	CYP2C9 inh 95, CYP2C19 inh 86
COc1ccc(NS(=O)(=O)c2ccc(NS(C)(=O)=O)cc2)cc1	none
Cc1nc(N2CCC3(CC2)OCCO3)c2nnn(Cc3ccccc3F)c2n1	CYP2C9 inh 75, CYP2C19 inh 69
Cc1csc(NC(=O)c2ccc(C)c(S(=O)(=O)N3CCCCC3)c2)n1	none
O=C(CCCn1c(=S)[nH]c2ccsc2c1=O)NCc1ccco1	none
O=C(NCCN1CCOCC1)c1cc(-c2ccc(Cl)cc2)on1	none
CCCCCSc1nc(O)cc(=O)[nH]1	none
CCOCCn1c(C(C)O)nc2ccccc21 (stereo unspecified)	none (no result: CYP2C9 inh, CYP2C19 inh, CYP2C19 activ, CYP2C9 activ)
O=C(COC(=O)c1cccnc1)Nc1ccccc1	none (no result: CYP2C9 inh, CYP2C19 inh, CYP2C19 activ, CYP2C9 activ)
O=C(NCc1cccnc1)c1ccc(COc2cccc3ccccc23)o1	CYP2C19 inh 52.8
COCCn1c(C)cc(C(=O)CSc2nnc3ccccn23)c1C	CYP2C19 inh 71
Cc1cccc(CSc2ncnc3nc[nH]c23)c1	CYP2C19 inh 72 (no result: EphB4 antag)
O=c1c(Cc2ccccc2)c(O)nc2n1CCS2	none
CCOc1cc(CNC(C)(C)CO)cc(Br)c1OCc1ccc(Cl)cc1Cl	none
COc1cccc(C2NC(=O)c3ccccc3O2)c1OC (stereo unspecified)	CYP2C19 inh 86
CCCOC(=O)c1ccc(NC(=O)c2ccoc2C)cc1	none (no result: CYP2C9 inh, CYP2C19 inh, CYP2C19 activ, CYP2C9 activ)
CC(=O)N1c2ccccc2C(C)(c2ccccc2)CC1(C)C (stereo unspecified)	CYP2C9 inh 54.4, CYP2C19 inh 63.9
COc1cccc(N=Cc2c(O)n(-c3cccc(C)n3)c(=O)c3ccccc23)c1	CYP2C9 inh 53.0, CYP2C19 inh 66.3
COc1ccccc1N(CC(=O)NC1CCCCC1)S(C)(=O)=O	none
COc1ccc(COC(=O)C2=C(C)NC(=O)NC2c2ccc(O)c(OC)c2)cc1 (stereo unspecified)	CYP2C9 inh 62, CYP2C19 inh 70
COC(=O)c1ccc(NC(=O)CSc2nc3ccccc3c(=O)[nH]2)cc1	none
COc1cc(OC)cc(OCC(O)Cn2ccnc2)c1 (stereo unspecified)	CYP2C9 inh 91, CYP2C19 inh 98 (no result: EphB4 antag)
Cc1cc(CN(C)C)c(O)c(C2(C)CCCCC2)c1	none
O=C(CSc1nccn1-c1ccccc1)N1CCc2ccccc21	CYP2C19 inh 96
O=S(=O)(Nc1ccc(-c2nc3cccnc3s2)cc1)c1cccs1	CYP2C9 inh 83
Cc1nc(CC(=O)N2CCN(S(=O)(=O)c3ccccc3C#N)CC2)cs1	none
O=[N+]([O-])c1cc(-c2nnc(C34CC5CC(CC(C5)C3)C4)o2)cc([N+](=O)[O-])c1	none
CCn1c(SCC(=O)Nc2ccc(N3CCOCC3)c(Cl)c2)nnc1-c1ccc(N)cc1	none
